Where “and” joins values, the source holds several entries; their conditions need not be identical. Identical values can stand only once. Records with an inconclusive call do not appear. A call without a number means that no potency is given here. Calls of active or inactive are those of the source. Calls come from the whole dose curve; as a rule, active = well fitted curve in the direction sought with a large enough effect; inconclusive = small, poorly fitted or top-dose-only effect, or another doubt; inactive = no such curve, though single readings can be large; an effect the other way counts as inactive or inconclusive.

From PubChem BioAssay (NCATS) come the findings set out here.

In experiment [1] the target is Rap guanine nucleotide exchange factor 3 (Homo sapiens) (UniProt O95398). The experiment is described as follows: Confirmatory qHTS for antagonist of cAMP-regulated guanine nucleotide exchange factor 3 (EPAC1) (AID 1645880). Note: nearly all actives have a fitted effect of over 55% in size. Note: potency is the fitted concentration of half-maximal effect. The method, boiled down: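 Released BODIPY-GDP fluoresces less than Rap1-bound BODIPY-GDP; the signal is followed at 480/540 nm at 5-min intervals over 30 min, after 5 min at room temperature. Reactions contain 100 nM EPAC1, 250 nM RAP1B-BODIPY-GDP and 50 uM GDP; results are normalized to ATA and DMSO.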
Sequence of Rap guanine nucleotide exchange factor 3 (Homo sapiens) (O95398 whole entry, looked up): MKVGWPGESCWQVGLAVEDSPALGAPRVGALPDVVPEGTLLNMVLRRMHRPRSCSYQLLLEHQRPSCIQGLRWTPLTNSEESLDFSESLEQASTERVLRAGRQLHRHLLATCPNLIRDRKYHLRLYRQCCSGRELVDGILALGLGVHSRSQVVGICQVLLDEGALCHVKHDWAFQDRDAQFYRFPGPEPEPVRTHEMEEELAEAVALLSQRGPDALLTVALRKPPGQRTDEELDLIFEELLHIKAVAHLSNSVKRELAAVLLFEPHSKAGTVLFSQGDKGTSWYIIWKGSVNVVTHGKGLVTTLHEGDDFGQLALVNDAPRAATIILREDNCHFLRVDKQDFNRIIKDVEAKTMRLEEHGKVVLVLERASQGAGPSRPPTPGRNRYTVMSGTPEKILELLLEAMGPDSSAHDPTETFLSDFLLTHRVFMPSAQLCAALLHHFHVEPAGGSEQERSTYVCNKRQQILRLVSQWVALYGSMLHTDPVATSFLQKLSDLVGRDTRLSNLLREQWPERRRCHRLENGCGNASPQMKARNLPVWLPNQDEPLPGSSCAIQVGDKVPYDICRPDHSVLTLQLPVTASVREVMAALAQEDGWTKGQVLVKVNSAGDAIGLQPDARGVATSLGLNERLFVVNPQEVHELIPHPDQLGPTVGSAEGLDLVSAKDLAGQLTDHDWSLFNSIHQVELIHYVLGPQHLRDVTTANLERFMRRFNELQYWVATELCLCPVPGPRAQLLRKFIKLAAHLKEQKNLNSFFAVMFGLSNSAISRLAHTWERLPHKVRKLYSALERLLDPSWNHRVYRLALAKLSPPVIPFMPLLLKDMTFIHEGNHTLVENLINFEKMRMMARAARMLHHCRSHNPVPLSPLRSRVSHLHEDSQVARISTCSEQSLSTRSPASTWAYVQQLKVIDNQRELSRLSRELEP

Experiment [2] shares this target. The experiment is described as follows: Counterscreen qHTS for antagonist of cAMP-regulated guanine nucleotide exchange factor 3 (EPAC1) (AID 1645888). The method, boiled down: (§1)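 Measured: fluorescence of BODIPY-GDP bound to Rap1B, which falls as exchange proceeds. Conditions include 50 uM competing GDP, 5 and 30 min reads, and a later cAMP challenge for antagonist detection.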

The target is the same in experiment [3]. The experiment is described as follows: Counterscreen qHTS for agonist of cAMP-regulated guanine nucleotide exchange factor 3 (EPAC1) (AID 1645889). Note: nearly all actives have a fitted effect of over 40% in size. The method, boiled down:
as §1
Background: A counterscreen serves to expose hits that act by an unwanted route or on another target.

For the molecule `O=c1cc(-c2ccc(O)c(O)c2)oc2cc(O)cc(O)c12`, the Potency in experiment [1] is 6.27 µM (active) and 5.77 µM (active) and 7.57 µM (active). For the same molecule, the molecule was called inactive in experiment [2] and in experiment [3].
For the molecule `Cc1cc2nc3c(=O)[nH]c(=O)nc-3n(CC(O)C(O)C(O)CO)c2cc1C` (stereo unspecified), the Potency result in experiment [1] is “inactive”.
On to `NC(=O)c1nnn(Cc2cc(Cl)c(C(=O)c3ccc(Cl)cc3)c(Cl)c2)c1N`, for which the call in experiment [2] and in experiment [3] was inactive.
